Among the data in PubChem BioAssay (NCI) are growth inhibition values, retold here.

About 79,000 compounds went through this panel and 15% of them were active in at least one assay; those are over-represented in the sample as a whole. Values without a mark were called inactive. Calls of active or inactive are those of the source. Rule as the data show it: active = growth inhibition above about 70%; inactive = the rest.

The nature of the experiment: NCI Yeast Anticancer Drug Screen. Data for the bub3 strain (AID 167). The note with it: S. cerevisiae bub3 mutant strain, at 50.0 µM, stronger effect = higher value. The essentials:
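Mutant yeast screening strain plus compound; vehicle-treated cultures serve as the 0% inhibition reference.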
On to `Cc1cc(O)oc(=O)c1`, for which the growth inhibition was 1.85%.

`CCCCCCCCC1C(CCCCCCCC(=O)OC)C2(Cl)C(Cl)=C(Cl)C1(Cl)C2(Cl)Cl` (stereo not given): the growth inhibition was -1.2%.

With `CCOC(=O)C(=CNc1cccc(Cl)c1)C(=O)OCC`, the growth inhibition is 32.2%.

`COc1cc(C2C(C(=O)Nc3ccccc3C)=C(C)NC(C)=C2C(=O)Nc2ccccc2C)ccc1O`: the growth inhibition is -10.8%.

For `O=C(COc1ccc2c(=O)cc(-c3ccc(Cl)cc3)oc2c1)N1CCN(c2ccccc2)CC1`, the growth inhibition is 3.95%.

For `O=C(Cc1nc2ccc(C(=O)c3ccccc3)cc2[nH]c1=O)C(=O)Nc1nc2ccccc2[nH]1`, the growth inhibition is -4.25%.

On to `O=C(OCC1OC(OCc2ccccc2)C(OC(=O)c2ccccc2)C1OC(=O)c1ccccc1)c1ccccc1` (stereo not given), for which the growth inhibition is -13.5%.

For the compound `NC1=C(O)C(=O)C(c2ccccc2)O1` (stereo not given), the growth inhibition is -8.9%.

For the compound `N#CCc1cn(-c2ccccc2)nn1`, the growth inhibition is 0.45%.

In the case of `CC(C)=NNC(=S)NC12CC3CC(CC(C3)C1)C2`, the growth inhibition was 48.7%.

As for `CONCc1ccc(C(=O)NC(C)C)cc1`, the growth inhibition was -0.3%.

With `NC(=O)OC1CCN(c2cccc(Cl)c2)C1` (stereo not given), the growth inhibition was -18.8%.

Consider `O=C(O)CCn1cnc2c(=S)nc[nH]c21`, for which the growth inhibition is -54.6%.

Turning to `CCCCCc1ccccn1`, the growth inhibition is 12.1%.

`CC(COC(=O)c1ccc(N)cc1)NC1CCCCC1` (stereo not given): the growth inhibition was -2.25%.

For `COc1ccc(CC(=O)NCCc2ccc(OC)c(OC)c2OC)cc1`, the growth inhibition is -10.7%.

As for `C[C@@H](C1CCC2C3C(=CC(=O)[C@@]21C)[C@H](C)[C@]1(CCC(=O)O1)C1OC31)[C@H]1C[C@]2(C)O[C@@](C)(O1)OC2(C)C` (stereo not given in full), the growth inhibition was -14.2%.

For `Nc1cc(=S)nc(N)[nH]1`, the growth inhibition is 20.6%.

Consider `COC(=O)Nc1nc2c(OC)c(OC)c(OC)cc2[nH]1`, for which the growth inhibition was -18.6%.

Regarding `CCc1ccc(NS(=O)(=O)c2ccc3ccccc3c2)cc1`, the growth inhibition is 96.5% (active).

On to `N#CC(C(=N/NC(N)=S)/C(=N/NC(N)=S)C(C#N)c1ccc(Cl)cc1)c1ccc(Cl)cc1` (stereo not given), for which the growth inhibition is -4.95%.

In the case of `NC1=NC=NCN1c1ccc(N)cc1`, the growth inhibition is -3.6%.

On to `CCOC(=O)C1=CC2CCOC2O1` (stereo not given), for which the growth inhibition is -9.5%.

Consider `COc1cc(CNC(=S)CCCCCCCCCCC(C)C)ccc1O`, for which the growth inhibition is 15.2%.

As for `CNCCCCCCNc1cc(OC)cc2cccnc12`, the growth inhibition was 23.1%.

For `Cc1nn(C(=O)c2ccncc2)c2c1C(c1cccc([N+](=O)[O-])c1)SC(N)=N2` (stereo not given), the growth inhibition is -10.6%.

Turning to `CCN(CC)CC(=N)N(CC)c1ccccc1`, the growth inhibition is 23.8%.

In the case of `Cc1c2cnccc2c(C)c2c1c1ccccc1n2CCNCc1ccccc1`, the growth inhibition is 1.15%.

Consider `O=C(/C=C/c1ccccc1)c1cccc([N+](=O)[O-])c1`, for which the growth inhibition was 41.9%.

As for `O=C(O)CC(CC(=O)O)c1ccc(F)cc1`, the growth inhibition is 2.05%.

Consider `CCCc1nnnn1C12CC3CC(CC(C3)C1)C2`, for which the growth inhibition was 18.3%.

Regarding `Cc1cc(-c2ccccc2)n(C(C(=O)c2ccccc2)c2ccccc2)n1` (stereo not given), the growth inhibition was -26.7%.

For the compound `CC(=O)OCc1ccc(Cl)cc1Cl`, the growth inhibition was -33.4%.

Turning to `[N-]=[N+]=Nc1cc(-c2ccccc2)nc2cc3c(cc12)OCO3`, the growth inhibition was -34.2%.

For `O=S(=O)(NCCNS(=O)(=O)c1ccccc1)c1ccccc1`, the growth inhibition was 1.55%.

On to `N#C/C1=C(\N)CCSSSC1`, for which the growth inhibition is 9.5%.

As for `c1ccc(CCN=C2c3ccccc3-n3cccc32)nc1`, the growth inhibition is 10.6%.

On to `O=C1CSC(c2ccccc2)N1O` (stereo not given), for which the growth inhibition was -7.5%.

Take `CC(=O)OCC1OC(SC2=NC(=O)/C(=C/c3ccccc3)S2)C(OC(C)=O)C(OC(C)=O)C1OC(C)=O` (stereo not given): the growth inhibition is -4.1%.

`CC1(C)CC(=O)C2(C)C(C1O)C2C1C2C(O)C(C)(C)CC(=O)C21C` (stereo not given): the growth inhibition is 8.2%.
